{
  "source": "the supplement of paper PMC10849652",
  "note": "Of roughly 7,900 targets only a part is listed; those with a hit were picked by preference. About 0.6% of all pairs of compound and target were hits. Values without a mark were called inactive.",
  "data": [
    {"compound": "Nc1ccccc1NC(=O)c1ccc(CNC(=O)OCc2cccnc2)cc1 [entinostat]", "assay": "log2 fold change, soluble protein after heating vs DMSO (PISA); higher = thermal stabilisation; K562 cells, 10 uM, 30 min; active = over 0.2 and 3.5 SD of the protein, either way, in both replicates (recomputed)", "method_in_brief": "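Soluble protein was defined as the supernatant after 21,000xg for 90 min. It came from K562 cells at 2×10^6 cells/mL given 10 μM compound for 30 min, heated in aliquots for 3 min across 48°C-58°C, pooled, and extracted in PBS with 0.5% NP-40 at 4°C, and was quantified by TMTpro 16plex LC-MS/MS with equalised channel sums. Thermal stability against control samples, from duplicates, is reported as log2 fold change.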", "values": [
      {"target": "CD151 (UniProt P48509)", "log2 fold change": 0.094},
      {"target": "CBX1 (UniProt P83916)", "log2 fold change": 0.017},
      {"target": "CHCHD2 (UniProt Q9Y6H1)", "log2 fold change": -0.01},
      {"target": "CCNK isoform 4 (UniProt O75909)", "log2 fold change": -0.044},
      {"target": "CBR1 (UniProt P16152)", "log2 fold change": -0.008},
      {"target": "CASP2 (UniProt P42575)", "sequence (P42575 whole entry, looked up)": "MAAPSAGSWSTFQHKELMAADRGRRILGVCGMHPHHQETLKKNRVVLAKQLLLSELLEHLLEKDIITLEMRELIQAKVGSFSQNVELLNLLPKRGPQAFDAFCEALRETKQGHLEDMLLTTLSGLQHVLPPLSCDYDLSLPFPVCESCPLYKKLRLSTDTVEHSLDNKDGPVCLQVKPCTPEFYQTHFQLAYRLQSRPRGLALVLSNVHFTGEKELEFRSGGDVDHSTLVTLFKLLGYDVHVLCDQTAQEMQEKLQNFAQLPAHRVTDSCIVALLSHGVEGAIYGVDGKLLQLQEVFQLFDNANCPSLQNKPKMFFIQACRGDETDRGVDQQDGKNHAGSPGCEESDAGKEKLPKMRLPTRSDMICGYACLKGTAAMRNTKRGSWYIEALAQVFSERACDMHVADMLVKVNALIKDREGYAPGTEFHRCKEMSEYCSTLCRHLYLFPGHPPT", "log2 fold change": 0.017},
      {"target": "COCH (UniProt O43405)", "log2 fold change": 0.123},
      {"target": "CTBS (UniProt Q01459)", "sequence (Q01459 whole entry, looked up)": "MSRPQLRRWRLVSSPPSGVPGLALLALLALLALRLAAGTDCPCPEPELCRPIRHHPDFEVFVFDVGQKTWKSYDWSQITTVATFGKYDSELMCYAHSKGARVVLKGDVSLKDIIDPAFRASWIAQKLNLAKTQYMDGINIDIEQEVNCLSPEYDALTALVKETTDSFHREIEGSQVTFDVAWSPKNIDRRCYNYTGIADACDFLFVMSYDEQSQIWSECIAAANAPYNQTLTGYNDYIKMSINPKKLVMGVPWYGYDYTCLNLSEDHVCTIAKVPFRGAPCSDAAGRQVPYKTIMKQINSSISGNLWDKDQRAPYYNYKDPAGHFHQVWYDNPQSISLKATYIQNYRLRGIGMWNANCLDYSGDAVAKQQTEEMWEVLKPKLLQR", "log2 fold change": 0.058},
      {"target": "CDKN2AIP (UniProt Q9NXV6)", "log2 fold change": 0.017},
      {"target": "CBS (UniProt P35520)", "log2 fold change": -0.033},
      {"target": "COMT (UniProt P21964)", "sequence (P21964 whole entry, looked up)": "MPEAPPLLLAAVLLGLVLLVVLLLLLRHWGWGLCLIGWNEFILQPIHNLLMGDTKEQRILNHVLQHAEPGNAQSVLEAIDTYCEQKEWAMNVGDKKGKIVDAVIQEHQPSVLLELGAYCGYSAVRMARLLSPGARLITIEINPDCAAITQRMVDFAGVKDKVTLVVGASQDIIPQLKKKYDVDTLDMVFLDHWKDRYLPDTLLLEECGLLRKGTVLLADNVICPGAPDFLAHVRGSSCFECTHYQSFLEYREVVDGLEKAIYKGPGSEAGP", "log2 fold change": -0.022},
      {"target": "CCDC9 (UniProt Q9Y3X0)", "log2 fold change": -0.088},
      {"target": "CHD4 isoform 2 (UniProt Q14839)", "log2 fold change": 0.022},
      {"target": "COX5A (UniProt P20674)", "sequence (P20674 whole entry, looked up)": "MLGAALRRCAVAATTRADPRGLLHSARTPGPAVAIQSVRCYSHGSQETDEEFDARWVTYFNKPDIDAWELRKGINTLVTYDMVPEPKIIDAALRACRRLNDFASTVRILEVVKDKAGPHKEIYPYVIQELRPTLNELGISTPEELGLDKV", "log2 fold change": 0.024},
      {"target": "CLCN3 (UniProt P51790)", "sequence (P51790 whole entry, looked up)": "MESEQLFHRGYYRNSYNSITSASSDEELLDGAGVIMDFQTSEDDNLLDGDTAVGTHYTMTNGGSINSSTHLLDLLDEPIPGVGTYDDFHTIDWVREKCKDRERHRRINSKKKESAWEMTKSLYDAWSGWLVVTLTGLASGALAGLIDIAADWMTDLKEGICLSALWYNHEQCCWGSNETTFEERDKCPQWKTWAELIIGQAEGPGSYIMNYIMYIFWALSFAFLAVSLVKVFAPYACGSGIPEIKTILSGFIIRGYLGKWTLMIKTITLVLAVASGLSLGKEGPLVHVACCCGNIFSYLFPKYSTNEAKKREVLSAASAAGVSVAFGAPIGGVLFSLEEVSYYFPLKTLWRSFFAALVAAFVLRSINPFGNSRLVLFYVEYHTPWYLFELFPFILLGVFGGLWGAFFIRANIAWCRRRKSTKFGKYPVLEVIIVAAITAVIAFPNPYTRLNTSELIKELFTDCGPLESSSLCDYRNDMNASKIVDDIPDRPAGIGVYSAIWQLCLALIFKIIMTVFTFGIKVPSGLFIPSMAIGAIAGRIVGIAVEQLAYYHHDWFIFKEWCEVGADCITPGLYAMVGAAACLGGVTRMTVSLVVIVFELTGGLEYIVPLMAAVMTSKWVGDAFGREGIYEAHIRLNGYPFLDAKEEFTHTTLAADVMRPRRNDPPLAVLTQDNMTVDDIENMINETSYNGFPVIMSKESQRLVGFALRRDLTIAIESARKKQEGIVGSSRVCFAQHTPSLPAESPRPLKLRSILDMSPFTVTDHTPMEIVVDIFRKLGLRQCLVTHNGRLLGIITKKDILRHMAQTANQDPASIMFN", "log2 fold change": -0.012},
      {"target": "C4A (UniProt P0C0L4)", "sequence (P0C0L4 whole entry, looked up)": "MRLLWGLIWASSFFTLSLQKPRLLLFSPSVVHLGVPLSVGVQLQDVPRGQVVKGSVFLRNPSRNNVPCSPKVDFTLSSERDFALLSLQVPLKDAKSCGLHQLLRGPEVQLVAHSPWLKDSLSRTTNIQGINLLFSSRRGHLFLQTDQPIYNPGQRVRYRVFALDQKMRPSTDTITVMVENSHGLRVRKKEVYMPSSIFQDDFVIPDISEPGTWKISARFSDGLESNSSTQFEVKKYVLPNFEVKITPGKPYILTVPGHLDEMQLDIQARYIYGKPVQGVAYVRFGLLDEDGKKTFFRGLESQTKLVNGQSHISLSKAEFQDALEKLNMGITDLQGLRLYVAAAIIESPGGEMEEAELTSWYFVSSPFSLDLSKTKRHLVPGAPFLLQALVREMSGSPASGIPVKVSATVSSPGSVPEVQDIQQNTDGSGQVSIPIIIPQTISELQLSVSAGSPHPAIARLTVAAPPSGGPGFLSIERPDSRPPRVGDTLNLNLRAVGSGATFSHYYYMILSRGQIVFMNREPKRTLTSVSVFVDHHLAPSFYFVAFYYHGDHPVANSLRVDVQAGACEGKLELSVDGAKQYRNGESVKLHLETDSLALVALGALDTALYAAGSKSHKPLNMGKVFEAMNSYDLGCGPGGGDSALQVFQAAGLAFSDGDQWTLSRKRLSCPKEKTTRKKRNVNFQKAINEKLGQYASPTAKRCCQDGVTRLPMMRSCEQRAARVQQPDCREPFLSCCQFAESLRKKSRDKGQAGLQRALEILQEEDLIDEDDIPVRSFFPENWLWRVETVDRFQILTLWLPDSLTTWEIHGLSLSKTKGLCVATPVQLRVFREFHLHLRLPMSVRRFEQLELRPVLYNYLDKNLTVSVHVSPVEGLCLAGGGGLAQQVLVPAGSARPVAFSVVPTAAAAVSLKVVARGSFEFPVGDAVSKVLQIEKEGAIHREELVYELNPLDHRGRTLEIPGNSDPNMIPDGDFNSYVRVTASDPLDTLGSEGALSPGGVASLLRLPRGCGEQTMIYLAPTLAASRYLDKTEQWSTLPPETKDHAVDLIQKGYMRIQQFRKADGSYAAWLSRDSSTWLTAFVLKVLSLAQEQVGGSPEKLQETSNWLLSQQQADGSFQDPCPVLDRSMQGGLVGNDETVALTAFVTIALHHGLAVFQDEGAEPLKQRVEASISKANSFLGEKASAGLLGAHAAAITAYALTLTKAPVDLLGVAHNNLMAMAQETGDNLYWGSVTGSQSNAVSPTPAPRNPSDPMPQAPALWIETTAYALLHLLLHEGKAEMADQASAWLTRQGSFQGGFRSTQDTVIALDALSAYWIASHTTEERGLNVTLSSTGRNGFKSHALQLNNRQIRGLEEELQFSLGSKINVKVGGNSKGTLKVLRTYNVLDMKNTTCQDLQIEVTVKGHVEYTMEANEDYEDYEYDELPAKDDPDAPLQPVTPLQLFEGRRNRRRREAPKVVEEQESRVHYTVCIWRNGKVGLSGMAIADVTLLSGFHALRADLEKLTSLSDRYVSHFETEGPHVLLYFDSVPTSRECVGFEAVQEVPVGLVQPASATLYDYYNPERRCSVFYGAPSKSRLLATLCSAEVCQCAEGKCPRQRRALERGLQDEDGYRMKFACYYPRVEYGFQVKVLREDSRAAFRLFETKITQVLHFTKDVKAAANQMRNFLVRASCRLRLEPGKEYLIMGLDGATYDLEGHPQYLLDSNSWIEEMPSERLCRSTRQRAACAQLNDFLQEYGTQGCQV", "log2 fold change": 0.021},
      {"target": "CCAR2 isoform 2 (UniProt Q8N163)", "log2 fold change": 0.089},
      {"target": "COPS4 (UniProt Q9BT78)", "log2 fold change": 0.01},
      {"target": "CDK16 isoform 2 (UniProt Q00536)", "sequence (Q00536 whole entry, looked up)": "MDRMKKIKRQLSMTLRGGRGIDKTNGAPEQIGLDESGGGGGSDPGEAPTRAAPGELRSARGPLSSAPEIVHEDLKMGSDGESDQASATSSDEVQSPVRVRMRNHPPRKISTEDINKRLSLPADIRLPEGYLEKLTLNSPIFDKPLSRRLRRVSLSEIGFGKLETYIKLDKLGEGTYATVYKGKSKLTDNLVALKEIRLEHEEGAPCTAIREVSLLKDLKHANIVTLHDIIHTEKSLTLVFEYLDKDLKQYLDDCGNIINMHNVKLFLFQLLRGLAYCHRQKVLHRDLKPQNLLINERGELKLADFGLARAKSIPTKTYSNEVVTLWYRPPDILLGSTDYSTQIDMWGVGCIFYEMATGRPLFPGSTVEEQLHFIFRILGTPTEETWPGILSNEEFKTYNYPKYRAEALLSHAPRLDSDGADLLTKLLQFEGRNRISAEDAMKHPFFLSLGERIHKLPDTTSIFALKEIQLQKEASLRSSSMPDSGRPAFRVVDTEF", "log2 fold change": -0.041},
      {"target": "COPS3 (UniProt Q9UNS2)", "sequence (Q9UNS2 whole entry, looked up)": "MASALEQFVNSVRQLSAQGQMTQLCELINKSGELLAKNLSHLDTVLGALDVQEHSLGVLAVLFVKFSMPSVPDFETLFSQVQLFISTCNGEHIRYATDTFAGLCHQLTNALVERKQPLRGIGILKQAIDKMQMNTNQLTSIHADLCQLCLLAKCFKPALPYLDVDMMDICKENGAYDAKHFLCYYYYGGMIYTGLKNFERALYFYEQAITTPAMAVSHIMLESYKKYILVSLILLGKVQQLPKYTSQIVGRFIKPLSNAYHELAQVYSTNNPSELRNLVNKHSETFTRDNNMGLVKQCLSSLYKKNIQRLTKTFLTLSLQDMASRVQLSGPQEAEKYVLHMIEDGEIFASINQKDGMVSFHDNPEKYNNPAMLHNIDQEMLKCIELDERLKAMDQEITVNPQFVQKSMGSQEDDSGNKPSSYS", "log2 fold change": 0.002},
      {"target": "C4orf33 (UniProt Q8N1A6)", "sequence (Q8N1A6 whole entry, looked up)": "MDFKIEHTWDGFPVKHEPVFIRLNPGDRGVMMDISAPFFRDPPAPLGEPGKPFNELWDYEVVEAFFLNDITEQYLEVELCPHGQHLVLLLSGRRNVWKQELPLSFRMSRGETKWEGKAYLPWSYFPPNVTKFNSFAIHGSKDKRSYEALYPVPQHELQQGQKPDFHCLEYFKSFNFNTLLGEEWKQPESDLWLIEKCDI", "log2 fold change": -0.156},
      {"target": "COPS8 (UniProt Q99627)", "log2 fold change": 0.034},
      {"target": "CDK5RAP3 isoform 4 (UniProt Q96JB5)", "log2 fold change": 0.056}
    ]}
  ]
}
